Activity calls are given as the source filed them.
Key:
[1] = tested on: XIP peptide (Xip251-270) binding; experiment: XIP fragment 251-270 binding compounds – biochemical, small-molecule microarray, fluorescence 635/667 nm, 0.1 µg/mL protein, primary screen (AID 1182); conditions: fluorescent protein binding, 635 nm, higher = more signal, called active from +8 up or from −8 down
[2] = tested on: XIP peptide (Xip251-270); experiment: compounds binding XIP fragment 251-270 – biochemical, small-molecule microarray, fluorescence 635/667 nm, 0.5 µg/mL protein, primary screen (AID 1183); conditions: fluorescence 635 nm, higher = more signal
[3] = blood-stage malaria parasite viability loss – strain 3D7, DAPI fluorescence, 100 nL, primary screen (AID 1184);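 note: parasites grown inside human red blood cells in medium with human serum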; conditions: P. falciparum 3D7 growth, 3 d, higher = more signal
[4] = target: Homeobox protein Hox-A13 (Mus musculus) (UniProt Q62424); experiment: disruptors of Hoxa13 oligonucleotide interaction – biochemical, fluorescence polarization, labeled oligonucleotide, primary screen (AID 1185); conditions: Hoxa13:DNA binding, 15 min, higher = more signal, called active from +8 up or from −8 down
Sequence of Homeobox protein Hox-A13 (Mus musculus) (Q62424 whole entry, looked up): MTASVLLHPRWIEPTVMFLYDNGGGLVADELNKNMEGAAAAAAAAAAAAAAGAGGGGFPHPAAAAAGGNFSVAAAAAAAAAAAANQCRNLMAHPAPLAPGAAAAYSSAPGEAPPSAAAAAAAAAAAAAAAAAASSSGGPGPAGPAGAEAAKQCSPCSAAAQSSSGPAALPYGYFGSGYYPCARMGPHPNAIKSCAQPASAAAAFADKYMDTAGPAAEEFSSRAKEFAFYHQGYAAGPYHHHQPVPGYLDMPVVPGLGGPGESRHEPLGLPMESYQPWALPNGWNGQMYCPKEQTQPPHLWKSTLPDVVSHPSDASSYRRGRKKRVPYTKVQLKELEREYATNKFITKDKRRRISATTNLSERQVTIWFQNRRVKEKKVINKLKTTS

| Compound | composite z-score [1] | composite z-score [2] | z-score [3] | z-score [4] |
| --- | --- | --- | --- | --- |
| CC(CCC(=O)OC[C@H]1O[C@H](C#Cc2ccccc2)C=C[C@@H]1Oc1ccc(C)cc1)=NO[C@H](C)c1cn([C@@H]2COC[C@H]2O)nn1 | 0.0435 (inactive) | -0.391 | -0.114 | -4.04 (inactive) |
| CC(=O)OC[C@H]1O[C@H](CC=NOC(C)CN2CCCc3nc(C)c(C)cc32)C=C[C@@H]1OC(C)=O (some centres not stated) | 1.29 (inactive) | 0.618 | -0.224 | -6.1 (inactive) |
| COc1ccc(O[C@H]2C=C[C@@H](C#Cc3ccccc3)O[C@@H]2CO)cc1 | -0.727 (inactive) | 0.266 | 0.284 | -3.22 (inactive) |
| CCOC(=O)[C@H](CC(C)C)NC(=O)CCC1CC(OC(=O)NCc2ccc3c(c2)OCO3)CC2(CCCC(COC(=O)NCc3ccccc3)O2)O1 (some centres not stated) | 0.117 (inactive) | 0.118 | -1.79 | -6.86 (inactive) |
| C#CCCCON=C1C[C@@H](O)[C@@H](O)[C@@H]2[C@@H]3C(=O)N([C@@H](C)c4ccccc4)C(=O)[C@@H]3CC[C@@H]12 | -0.406 (inactive) | -0.125 | -0.913 | -2.28 (inactive) |
| CC(C)CN1CCc2nc(-c3ccccc3)c3c(c2C1)CO[C@@H](C)C3 | 0.973 (inactive) | 0.687 | -0.927 | -4.73 (inactive) |
| CC(C)(C)N1C(=O)[C@H]2[C@H]3[C@H](O)[C@H](O)CC(=NOC[C@@H](O)COCc4ccco4)[C@@H]3CC[C@H]2C1=O | -0.484 (inactive) | 0.502 | -0.0662 | -2.78 (inactive) |
| Cc1ccc2[nH]c3nc(CCCn4ccnc4-c4ccccc4)nnc3c2c1 | -0.0582 (inactive) | 0.623 | -1.09 | -0.867 (inactive) |
